Inconclusive results are not listed. Active and inactive are the calls of the source. How the source made its calls: active means hit-call score of the fitted dose curve at least 0.9, where 1 is the maximum; inconclusive means response in the unintended direction; inactive means score below 0.9.
molecular target: Estrogen receptor (Homo sapiens) (UniProt P03372); experiment: NVS_NR_hER: NovaScreen (NVS) Nuclear Receptor Binding Assay for human Estrogen Receptor (ER) (AID 2283348)
Procedure: NVS_NR_hER is a biochemical, single-readout assay that uses extracted gene-proteins from MCF7 in a cell-free assay. Measurements were taken 18 hours after chemical dosing in a 96-well plate.NVS_NR_hER is one of one assay component(s) measured or calculated from the NVS_NR_hER assay. It is designed to make measurements of radioligand binding, a form of binding reporter, as detected with scintillation counting signals by Lysate-based radiodetection technology.Data from the assay component NVS_NR_hER was analyzed into 1 assay endpoint. This assay endpoint, NVS_NR_hER, was analyzed in the positive analysis fitting direction relative to DMSO as the negative control and baseline of activity. Using a type of binding reporter, loss-of-signal activity can be used to understand changes in the binding as they relate to the gene ESR1. Furthermore, this assay endpoint can be referred to as a primary readout, because the performed assay has only produced 1 assay endpoint. To generalize the intended target to other relatable targets, this assay endpoint is annotated to the nuclear receptor intended target family, where the subfamily is steroidal.
Binding assays used specific radioligands (tritiated, iodinated) with non-radioactive competitive displacement ligands in agonist or antagonist protocols (as indicated) and various reference compounds and inhibitors to titrate specific binding to receptors and transporters. Most enzyme assays (CYPs, kinases, phosphatases, proteases, HDACs) used recombinant protein and specific substrates (fluorescence mostly, some colorimetric and radioactive) and inhibitors, followed by a biochemical separation of substrate and product. All assays for the biochemical HTS were initially run in duplicate at a single concentration (10 uM for CYP450 assays and 25 uM for all others). […] Each assay was run with positive and negative controls, and concurrent controls on every plate. The follow-up (secondary) screen tested active chemical-pairs in concentration series, as well as a few additional assays not tested in the primary screen, some selected negative inactives, and several cases re-run in the concentration series for confirmatory purposes.

Sequence of Estrogen receptor (Homo sapiens) (P03372 whole entry, looked up): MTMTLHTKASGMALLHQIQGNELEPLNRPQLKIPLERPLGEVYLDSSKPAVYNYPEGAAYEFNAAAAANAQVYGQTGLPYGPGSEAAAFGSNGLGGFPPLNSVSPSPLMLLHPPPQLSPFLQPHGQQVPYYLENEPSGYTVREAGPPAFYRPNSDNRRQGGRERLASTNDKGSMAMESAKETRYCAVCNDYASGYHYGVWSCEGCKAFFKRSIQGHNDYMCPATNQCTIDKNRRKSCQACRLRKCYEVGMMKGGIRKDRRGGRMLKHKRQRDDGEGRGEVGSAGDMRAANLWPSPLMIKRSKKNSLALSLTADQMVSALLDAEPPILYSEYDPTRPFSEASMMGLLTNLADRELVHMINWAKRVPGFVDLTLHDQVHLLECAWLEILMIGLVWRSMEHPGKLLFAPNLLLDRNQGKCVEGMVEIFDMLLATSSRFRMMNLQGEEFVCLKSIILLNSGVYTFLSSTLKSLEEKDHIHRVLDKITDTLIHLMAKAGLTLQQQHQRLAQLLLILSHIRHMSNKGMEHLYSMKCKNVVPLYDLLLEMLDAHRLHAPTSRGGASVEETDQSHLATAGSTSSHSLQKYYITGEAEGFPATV

Row | SMILES | outcome | AC50
1 | CCCCCCCCN(C)CCCCCCCC | inactive | 
2 | Clc1ccccc1C(c1ccccc1)(c1ccccc1)n1ccnc1 | inactive | 
3 | c1ccc2ccccc2c1 | inactive | 
4 | NCc1cccc(C2CCN(C(=O)c3ccc(C#Cc4ccccc4F)o3)CC2)c1 | inactive | 
5 | CC(C)(O)c1ccc(CNC(=O)c2cccnc2Oc2ccc3nonc3c2)cc1 | inactive | 
6 | CC[C@H](NC(=O)c1cc(F)ccc1NS(=O)(=O)c1cccc2cccnc12)c1ccccc1 | inactive | 
7 | CCCCCCCCOC(=O)c1cc(O)c(O)c(O)c1 | inactive | 
8 | CCCOC(=O)c1cc(O)c(O)c(O)c1 | inactive | 
9 | CN(C)C(=O)C1(N2CCCCC2)CCN(CC[C@@]2(c3ccc(Cl)c(Cl)c3)CN(C(=O)c3ccccc3)CCO2)CC1 | inactive | 
10 | CCCCCc1ccc(N)cc1 | inactive | 
11 | CC(C)(C)c1cc(/C=C2\SC(N)=NC2=O)cc(C(C)(C)C)c1O | inactive | 
12 | CN(C)c1ccc(C(=C2C=CC(=[N+](C)C)C=C2)c2ccc(N(C)C)cc2)cc1 | inactive | 
13 | Cc1oc2c(NC(=O)c3c(Cl)cccc3Cl)cccc2c1C(C)(C)O |  | 13.6 µM (active)
14 | CN(C[C@@H](CC[N+]12CCC(C3CCCCC3)(CC1)CC2)c1ccc(Cl)c(Cl)c1)C(=O)c1cc(C(F)(F)F)cc(C(F)(F)F)c1 |  | 33 µM (active)
15 | Cc1c2ccccc2c(C)c2c1ccc1ccccc12 | inactive | 
16 | Cc1cc(F)ccc1-c1cc(N2CC[C@@H](O)[C@H]2CO)ncc1N(C)C(=O)C(C)(C)c1cc(C(F)(F)F)cc(C(F)(F)F)c1 | inactive | 
17 | O=C(Nc1ccc(Cl)cc1)Nc1ccc(Cl)c(Cl)c1 | inactive | 
18 | CCOC(=O)O[C@H](C)OC(=O)c1ccc2c(c1)cc(C(=O)NC1CCN(C(C)C)CC1)n2Cc1cc(-c2ccc(Cl)s2)on1 | inactive | 
19 | NC(=O)c1nc(-c2cccc(-c3cc(F)ccc3OCC(F)(F)C(F)(F)F)c2)n[nH]1 | inactive | 
20 | CCCCCCCCCCCO | inactive | 
21 | CCN(Cc1cccnc1)C(=O)c1cccc(Cl)c1[C@]1(C)C(=O)N(Cc2ccc(OC)cc2OC)c2ccc(Cl)cc21 |  | 7.99 µM (active)
